{
  "source": "PubChem BioAssay (NCATS)",
  "note": "Inconclusive results are not listed. Active and inactive are the calls of the source. Calls follow the shape of the dose curve; as a rule, active = well fitted inhibition curve with a large enough effect; inconclusive = small, poorly fitted or top-dose-only effect; inactive = flat fitted curve, though single readings scatter. % is scaled to controls: 0 for no effect and ±100 for the full control effect.",
  "data": [
    {"experiment": "P-glycoprotein substrates identified in KB-8-5-11 adenocarcinoma cell line, qHTS therapeutic library screen (AID 1346987); also: nearly all actives have a fitted effect of over 65% in size", "settings": "KB-8-5-11 (P-gp overexpressing) viability, CellTiter-Glo, 72 h; series mostly up to 44.5 µM; activity change, negative = cytotoxicity: at the top concentration", "in_short": "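Steps: plate 500 KB-8-5-11 cells/well in DMEM + 10% FCS (colchicine removed); pin compounds in dose-response; incubate 72 h, 37 degree C, 5% CO2; add CellTiter-Glo, 5 min; read luminescence.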", "values": [
      {"smiles": "C=C1CCC2C(C)(C(=O)O)CC(O)CC2(C)C1CC/C(C)=C/C(=O)O", "note": "(stereo not given)", "activity change, negative = cytotoxicity": "6.48% (inactive)"},
      {"smiles": "COc1cc(/C=C/C(=O)O[C@H]2[C@H](O)[C@@H](CO)O[C@@]2(CO)O[C@H]2O[C@H](COC(=O)c3ccc(O)cc3)[C@@H](O)[C@H](O)[C@H]2O)cc(OC)c1OC", "outcome": "inactive [at 17.3 µM]"},
      {"smiles": "CC1(C)C(O)CCC2(C)C1C(O)C=C1COC(=O)C12O", "note": "(stereo not given)", "activity change, negative = cytotoxicity": "9.08% (inactive)"},
      {"smiles": "CC1CCC2(NC1)OC1C(=O)C3C4CCC5CC(O[C@@H]6O[C@H](CO)[C@@H](O)[C@H](O)[C@H]6O[C@@H]6O[C@@H](C)[C@H](O)[C@@H](O)[C@H]6O)CCC5(C)C4CCC3(C)C1C2C", "note": "(stereo not given in full)", "activity change, negative = cytotoxicity": "8.48% [at 17.3 µM] (inactive)"},
      {"smiles": "OC[C@H]1O[C@@H](n2cnc3c2NC=NC[C@H]3O)C[C@@H]1O", "Potency": "inactive"},
      {"smiles": "COC(=O)C1=CO[C@@H](O[C@@H]2O[C@H](COC(=O)/C=C/c3cc(OC)c(O)c(OC)c3)[C@@H](O)[C@H](O)[C@H]2O)[C@@H]2C(CO)=CC[C@H]12", "outcome": "inactive [at 17.3 µM]"},
      {"smiles": "CC(C)C(=O)O[C@@H]1[C@@H](O)[C@@H](O[C@H]2O[C@H](CO)[C@@H](O)[C@H](O)[C@H]2O)O[C@H](CO)[C@H]1O", "activity change, negative = cytotoxicity": "5.88% [at 17.3 µM] (inactive)"},
      {"smiles": "COc1cc([C@H]2OC[C@@H]3[C@@H](c4ccc(O[C@@H]5O[C@H](CO)[C@@H](O)[C@H](O)[C@H]5O)c(OC)c4)OC[C@]23O)ccc1O", "outcome": "inactive [at 17.3 µM]"},
      {"smiles": "CC1CCC2C(C(=O)O)=CC3CC(C)(C)CC132", "note": "(stereo not given)", "activity change, negative = cytotoxicity": "2.88% (inactive)"},
      {"smiles": "COc1cc2c(cc1O)C1(Cc3ccc4c(c3C1=O)OCO4)N(C)CC2", "note": "(stereo not given)", "outcome": "inactive"},
      {"smiles": "COC1CC(=O)C23C(=O)NC(CC(C)C)C2C(C)C(C)=CC3/C=C(\\C)CCC1O", "note": "(stereo not given)", "activity change, negative = cytotoxicity": "6.49% [at 17.3 µM] (inactive)"},
      {"smiles": "CC(=O)N[C@H]1CCN(c2ccc(C3=NOC(CN[S+](=O)([O-])C(C)C)C3)cc2F)C1", "note": "(stereo not given in full)", "outcome": "inactive"},
      {"smiles": "CC(=O)OC1C(O)C(C)=C(CCC(C)CC(=O)O)C2(C)CCCC(C)(C)C12", "note": "(stereo not given)", "activity change, negative = cytotoxicity": "7.18% (inactive)"},
      {"smiles": "N#Cc1ccnc(N2C(=O)CC[C@H]2C(=O)N(c2cncc(F)c2)[C@H](C(=O)NC2CC(F)(F)C2)c2ccccc2Cl)c1", "activity change, negative = cytotoxicity": "-20.7% (inactive)"},
      {"smiles": "COc1cc(/C=C/C(=O)OC2CC3CCC2(C)C3(C)C)ccc1O", "note": "(stereo not given)", "activity change, negative = cytotoxicity": "7.16% (inactive)"},
      {"smiles": "CN1Cc2c(N)cccc2C(c2ccccc2)C1", "note": "(stereo not given)", "activity change, negative = cytotoxicity": "4.55% (inactive)"},
      {"smiles": "C=C(C)[C@@H]1CC[C@](C)(O)[C@@H](OC(=O)c2ccccc2)C1", "activity change, negative = cytotoxicity": "-8.95% (inactive)"},
      {"smiles": "COC1(CC(C)C)NC(=O)C(O)(Cc2ccccc2)NC1=O", "note": "(stereo not given)", "outcome": "inactive"},
      {"smiles": "COc1cc([C@@H]2Oc3c(OC)cc(CCCO)cc3[C@@H]2CO[C@@H]2O[C@H](CO)[C@@H](O)[C@H](O)[C@H]2O)ccc1O", "activity change, negative = cytotoxicity": "9.63% [at 17.3 µM] (inactive)"},
      {"smiles": "C=C1[C@@H]2[C@H]3OC(=O)C(=C)[C@@H]3CC[C@@](C)(O)[C@@H]2C[C@@H]1O[C@@H]1O[C@H](CO)[C@@H](O)[C@H](O)[C@H]1O", "outcome": "inactive [at 17.3 µM]"},
      {"smiles": "C[C@@H]1C(=O)O[C@H]2CC34[C@H]5C[C@@H](C(C)(C)C)C36[C@@H](OC(=O)[C@@H]6O)O[C@@]4(C(=O)O5)[C@]21O", "note": "(stereo not given in full)", "outcome": "inactive [at 17.3 µM]"},
      {"smiles": "COC(=O)C1=CO[C@@H](O[C@@H]2O[C@H](CO[C@@H]3O[C@H](COC(=O)/C=C/c4ccc(O)cc4)[C@@H](O)[C@H](O)[C@H]3O)[C@@H](O)[C@H](O)[C@H]2O)[C@@H]2C(CO)=CC[C@H]12", "outcome": "inactive [at 17.3 µM]"},
      {"smiles": "COC(=O)C1C(CC(C)=O)C=CC(O)C12Oc1cc(C)cc(O)c1C2=O", "note": "(stereo not given)", "activity change, negative = cytotoxicity": "9.55% (inactive)"},
      {"smiles": "C[C@@H]1C/C=C/C=C\\C=C\\C=C\\[C@H](O[C@@H]2O[C@H](C)[C@@H](O)[C@H](N)[C@@H]2O)C[C@@H]2O[C@](O)(C[C@@H](O)C[C@H]3O[C@@H]3/C=C/C(=O)O1)C[C@H](O)[C@H]2C(=O)O", "outcome": "inactive [at 17.3 µM]"},
      {"smiles": "CC(=O)OC(C)OC(=O)C(C)c1ccc(-c2ccccc2)c(F)c1", "note": "(stereo not given)", "Potency": "inactive"},
      {"smiles": "CO[C@H]1C=C2C(CC[C@H](O[C@@H]3O[C@H](CO)[C@@H](O)[C@@H](O)[C@H]3O)C2(C)C)[C@]2(C)CC[C@]3(C)C([C@H](C)C(O)C(C=C(C)C)O[C@@H]4O[C@H](CO)[C@@H](O)[C@@H](O)[C@H]4O)CC[C@@]3(C)C12", "note": "(stereo not given in full)", "activity change, negative = cytotoxicity": "0.439% [at 9.29 µM] (inactive)"},
      {"smiles": "NCc1c[nH]c(=S)n1C1CCc2c(F)cc(F)cc2C1", "note": "(stereo not given)", "activity change, negative = cytotoxicity": "1.95% (inactive)"},
      {"smiles": "O=C1[C@H](O[C@@H]2O[C@H](CO)[C@@H](O)[C@H](O)[C@H]2O)Oc2ccccc2N1O", "outcome": "inactive"},
      {"smiles": "CC1(C)CC2C(O)C3=C(CC(C)(O)C2C1)C(=O)OC3O", "note": "(stereo not given)", "activity change, negative = cytotoxicity": "0.194% (inactive)"},
      {"smiles": "CC(C)(C)NCc1cc(Nc2ccnc3cc(Cl)ccc23)c2c(c1O)CCCC2", "activity change, negative = cytotoxicity": "0.372% [at 0.354 µM] (inactive)"},
      {"smiles": "COc1cc2c(cc1O)C1(OC)Cc3ccc4c(c3C1N(C)CC2)OCO4", "note": "(stereo not given)", "activity change, negative = cytotoxicity": "4.82% (inactive)"},
      {"smiles": "O=C1C[C@@H](c2ccc(O)cc2)Oc2cc(O)ccc21", "outcome": "inactive"},
      {"smiles": "C[C@@H]1O[C@@H](O[C@H]2[C@H](O[C@H]3CC[C@@]4(C)C(CC[C@]5(C)C4CC=C4C6CC(C)(C)CC[C@]6(C(=O)O[C@@H]6O[C@H](CO[C@@H]7O[C@H](CO)[C@@H](O[C@@H]8O[C@@H](C)[C@H](O)[C@@H](O)[C@H]8O)[C@H](O)[C@H]7O)[C@@H](O)[C@H](O)[C@H]6O)CC[C@]45C)[C@]3(C)CO)OC[C@H](O)[C@@H]2O)[C@H](O)[C@H](O)[C@H]1O", "note": "(stereo not given in full)", "outcome": "inactive [at 9.29 µM]"},
      {"smiles": "C[C@@H]1O[C@@H](O[C@H]2[C@H](O[C@H]3[C@H](O[C@H]4CC[C@@]5(CO)C(CC[C@]6(C)C5CC=C5C7CC(C)(C)C[C@@H](O)[C@]7(C)CC[C@]56C)C4(C)C)O[C@H](C(=O)O)[C@@H](O)[C@@H]3O)OC[C@@H](O)[C@@H]2O)[C@H](O)[C@H](O)[C@H]1O", "note": "(stereo not given in full)", "outcome": "inactive [at 9.29 µM]"},
      {"smiles": "CC(=O)N(O)CCCCCN1C(=O)CCC1=O", "activity change, negative = cytotoxicity": "3.18% (inactive)"},
      {"smiles": "Cc1[nH]cnc1C1CCN(c2nc3cccc4c3n2CCC4=O)CC1", "outcome": "inactive"},
      {"smiles": "CC(O)(CC(=O)O)CC(=O)O[C@@H]1[C@@H](O)[C@H](OCCc2ccccc2)O[C@H](CO)[C@H]1O", "note": "(stereo not given in full)", "activity change, negative = cytotoxicity": "0.385% [at 17.3 µM] (inactive)"},
      {"smiles": "Oc1ccc([C@H]2COc3cc(O)ccc3C2)cc1", "outcome": "inactive"},
      {"smiles": "COc1cc(C(=O)OC[C@H]2O[C@H](O[C@@]3(CO)O[C@@H](CO)[C@H](O)[C@H]3O)[C@H](O)[C@@H](O)[C@@H]2O)ccc1O", "outcome": "inactive [at 17.3 µM]"},
      {"smiles": "C[C@@H]1O[C@@H](O[C@@H]2[C@@H](O)[C@H](O[C@@H]3[C@@H](O)[C@@H](O)[C@H](O[C@H]4[C@H](OC(=O)[C@]56CCC(C)(C)C[C@H]5C5=CCC7[C@@]8(C)C[C@H](O)[C@H](O[C@@H]9O[C@H](C(=O)O)[C@@H](O)[C@H](O)[C@H]9O)[C@@](C)(CO)C8[C@H](O)C[C@@]7(C)[C@]5(C)CC6)OC[C@H](O)[C@@H]4O)O[C@H]3C)OC[C@H]2O)[C@H](O)[C@H](O)[C@H]1O", "note": "(stereo not given in full)", "outcome": "inactive [at 9.29 µM]"}
    ]}
  ]
}
